NS1 inh = qHTS Assay for Inhibitors of Influenza NS1 Protein Function; Potency, µM (top dose mostly 46.1 µM); 270,000 tested, 0.4% active; further: actives are rising curves; nearly all actives have a fitted effect of over 50% in size
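Compounds were scored for reversing the slow growth caused by influenza A NS1 in S. cerevisiae, measured by optical density at 600 nm. Assay medium contained 2% galactose at pH 6.0; NS1-free yeast of the same strain were the positive control.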
Pf growth 96h = Primary qHTS for delayed death inhibitors of the malarial parasite plastid, 96 hour incubation; P. falciparum luciferase reporter growth, 96 h; 320,000 tested, 6.9% active; AID 504834, 2011; Potency, µM (highest dose often 28.7 µM), usual class: inhibitors; active means well fitted inhibition curve with a large enough effect; inconclusive means small, poorly fitted or top-dose-only effect, or another doubt; inactive means no such curve, though single readings can be large or run the other way
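P. falciparum expressing integrated firefly luciferase grown in erythrocytes (2% hematocrit, 0.05% parasitemia final) with compounds for 96 hours at 37 C, 5% CO2. Growth inhibition read as loss of luminescence after adding luciferase detection reagent.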
SARS PLP yeast = qHTS of Yeast-based Assay for SARS-CoV PLP | S. cerevisiae expressing SARS-CoV PLpro, growth rescue | Potency, µM (titrated, usually from 32.9 µM), actives largely listed as activators | 330,000 tested, 0.19% active; further: nearly all actives have a fitted effect of over 55% in size
Pf growth 48h = Primary qHTS for delayed death inhibitors of the malarial parasite plastid, 48 hour incubation. Potency, µM (top dose mostly 28.7 µM), actives largely listed as inhibitors. 310,000 tested, 5.9% active. P. falciparum luciferase growth in erythrocytes, 48 h; active means well fitted inhibition curve with a large enough effect; inconclusive means small, poorly fitted or top-dose-only effect, or another doubt; inactive means no such curve, though single readings can be large or run the other way
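A one-generation exposure of luciferase-tagged malaria parasites in RPMI 1640/Albumax erythrocyte culture, 37 C and 5% CO2. Inhibition is inferred from decreased luminescence after adding detection reagent.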
A number is an active result; i = inactive; ? = inconclusive; nt = not tested or not shown; [ ] = another dose, or the depositor's remark. Hits are enriched below; roughly 10% of the tested compounds scored in any of these assays. Unless noted, the call rests on the fitted dose curve.

SMILES | NS1 inh | Pf growth 96h | SARS PLP yeast | Pf growth 48h
COc1ccc(C(CNC(=O)COc2cc(C)c(Cl)c(C)c2)N2CCCCC2)cc1 (stereo unspecified) | i | i | nt | ?
O=C(COC(=O)CCCN=C1NS(=O)(=O)c2ccccc21)NNC(=O)c1ccccc1 | nt | i | nt | i
O=C(O)c1cc(N=Cc2ccccc2O)cc(C(=O)O)c1 | i | nt | nt | nt
CCOc1ccc2oc(C(=O)N3CC(C)OC(C)C3)c(C)c2c1 (stereo unspecified) | i | 7.4µM | i | ?
Cc1ccc2[nH]c(=O)c(CN(CCCN3CCOCC3)C(=O)Nc3cccc(Cl)c3)cc2c1 | i | i | i | 8.28µM
Cc1ccc2oc(=O)n(Cc3ccccc3)c2c1 | i | ? | i | i
O=[N+]([O-])c1ccc(C2Nc3cccc4cccc(c34)N2)cc1 | i | 13µM | i | i
CCCN(CCC)c1nc(N)c(C#N)c(CC#N)c1C#N | i | 13.1µM | i | nt
O=C(N/N=C(\c1ccccc1)c1cccnc1)c1cccc(F)c1 | i | ? | i | 1.85µM
CCC1CN(C(=O)N2CCC(C(=O)NCc3cccc(F)c3)CC2)c2ccccc2O1 (stereo unspecified) | i | 9.3µM | i | ?
Cc1ccc(NC(=O)C[n+]2cc(-c3ccccc3)n3c2CCC3)c(C)c1 | i | 5.2µM | i | ?
Cc1cc(N2C(=O)NC(=O)CC2C)c(C)cc1C(C)C (stereo unspecified) | i | i | i | i
CCCCCn1nc(C(=O)N2CCc3ccccc32)c2ccccc2c1=O | nt | ? | i | 10.4µM
CC(C)=CCC1=C(OCC(=O)O)C(=O)c2ccccc2C1=O | i | 2.9µM | i | 13µM
O=C(CN1C2=NCCCN2c2ccccc21)c1ccc([N+](=O)[O-])cc1 | i | ? | i | 1.9µM
COc1c2ccoc2nc2c(OC)c(OC[C@@H](O)C(C)(C)O)ccc12 | nt | i | nt | ?
CCC1CN(C(=O)N2CCC(C(=O)NCc3ccc(F)cc3)CC2)c2ccccc2O1 (stereo unspecified) | i | ? | i | ?
Cc1ccc(-n2ncc3c(=O)n(CC(=O)N4CCCCCC4)cnc32)cc1 | i | nt | i | i
CC(=O)NNc1nc(-c2ccccc2)cs1 | nt | i | i | i
COc1cccc2cc(C(=O)OC3CCN(C)CC3)c(=O)oc12 | i | 12µM | i | i
CN(C)S(=O)(=O)Oc1ccsc1C(=O)Nc1cccc(Cl)c1 | i | ? | i | 1.65µM
Cc1nn(-c2ccccc2)c(Cl)c1/C=N/Nc1nc2ccccc2[nH]1 | i | 0.738µM | i | 0.738µM
Cc1ccc2cccc(N)c2n1 | nt | 0.93µM | i | i
COC(=O)CCCC1=CC2=C(c3ccccc3)C(=O)C(C)(OC(=O)C3CCCC3)C(=O)C2=CN1Cc1ccco1 (stereo unspecified) | i | 12µM | i | ?
CC(C)(C)OC(=O)C[C@@H]1C/C=C\C[C@@H](CC(=O)N(CCO)Cc2ccccc2)C(=O)N[C@@H](c2ccccc2)COC1=O | nt | nt | i | nt
SMILES | NS1 inh | Pf growth 96h | SARS PLP yeast | Pf growth 48h
CCC(Oc1ccccc1)C(=O)Nc1cc(C(F)(F)F)ccc1N1CCOCC1 (stereo unspecified) | nt | 1.5µM | i | 1.7µM
COc1ccc(S(=O)(=O)N2CCCCCC2)cc1C(=O)N(C)Cc1ccc(C(C)(C)C)cc1 | i | 13.1µM | i | ?
CCCN1C(=O)c2ccccc2NC1c1ccc(Cl)c(Cl)c1 (stereo unspecified) | i | 9.3µM | i | ?
CS(=O)(=O)c1ccc(Cl)c(NC(=O)CSc2nc3ccccc3c(=O)n2CCCN2CCOCC2)c1 | i | 7.38µM | i | ?
CC1CCC(NC(=O)CN2C(=O)NC3(CCCCC3C)C2=O)CC1 (stereo unspecified) | nt | i | i | ?
CCCN1C(=O)c2ccccc2NC1c1ccc(Br)cc1 (stereo unspecified) | i | i | i | ?
O=c1ccc(-c2ccc(S(=O)(=O)Nc3cccc(Br)c3)o2)n[nH]1 | i | i | i | i
COc1cccc(C2C3=C(N=c4s/c(=C\c5ccc(OCC(=O)O)cc5)c(=O)n42)c2ccccc2CC3)c1 (stereo unspecified) | ? | ? | i | ?
CN(C)CCNC(=O)/C=C/c1cn(-c2ccccc2)nc1-c1cc2ccccc2oc1=O | nt | 8.28µM | i | i
CCOc1ccc(NC(=O)C2CCN(S(=O)(=O)c3ccc4c(c3)C(C)(C)C(=O)N4C)CC2)cc1 | i | i | i | i
Cc1cccn2c(=O)nc(SCC(=O)NCc3ccc(F)cc3)nc12 | nt | i | i | i
CCn1cc(S(=O)(=O)c2ccc(C)cc2)c(=O)c2cc(OC)ccc21 | i | i | i | i
COc1ccccc1C1C2=C(N=c3s/c(=C/c4cccc(OCC(=O)O)c4)c(=O)n31)c1ccccc1CC2 (stereo unspecified) | ? | ? | i | 10.4µM
Cc1ccc(NC(=S)N(CCN2CCOCC2)Cc2cc3cc4c(cc3[nH]c2=O)OCCO4)cc1 | i | ? | i | ?
NS(=O)(=O)c1ccc(CCNCC(=O)NCc2ccccc2Cl)cc1 | i | i | i | nt
COc1ccc(OC)c(S(=O)(=O)n2nc(-c3ccccc3)cc2N)c1 | i | ? | i | nt
O=C1CC(N2CCN(S(=O)(=O)c3ccccc3F)CC2)C(=O)N1c1ccc(F)cc1F (stereo unspecified) | nt | nt | i | nt
CC(=O)c1ccc(N2CCN(C(=S)Nc3ccccc3F)CC2)cc1 | i | ? | i | ?
Cc1ccc(C)c(CN2CCC(n3nccc3NC(=O)CCCc3ccccc3)CC2)c1 | i | i | i | ?
c1cc(NNc2cccc(-c3nn[nH]n3)c2)cc(-c2nn[nH]n2)c1 | i | nt | nt | nt
O=C(Nc1ccc2nc(-c3cccs3)c(-c3cccs3)nc2c1)NC1CC1 | i | 9.3µM | i | nt
Cc1ccc(S(=O)(=O)N2CCN(c3ncnc4scc(-c5ccccc5)c34)CC2)cc1 | nt | nt | i | nt
Cc1ccc(C(C)C)c(OCc2ccc(C(=O)N/N=C/c3ccc(C(=O)O)cc3)cc2)c1 | i | i | i | ?
Cc1ccc(OCC(O)C(C)NC(C)C)c2c1CCC2 (stereo unspecified) | i | nt | nt | nt
CS(=O)(=O)c1ccc(Cl)c(NC(=O)CSc2nc3ccccc3c(=O)n2Cc2ccco2)c1 | nt | i | i | i
O=C(CN1CCN(C(C(=O)Nc2ccc(F)cc2)c2ccccc2)CC1)NC1CC1 (stereo unspecified) | nt | 15µM | i | ?
CC(C)(C)C(=O)NC(=S)Nc1cc(C(F)(F)F)ccc1N1CCOCC1 | i | ? | i | nt
Cc1onc(-c2ccc(Cl)cc2Cl)c1-c1csc(N/N=C/c2ccccc2Cl)n1 | i | ? | i | 6.6µM
CN(C)c1ccc(C(=O)N/N=C/c2ccccn2)cc1 | i | 9.3µM | i | i
NC(=O)c1ccc(-c2nnn(CC(=O)N(C3CCCC3)C3CCS(=O)(=O)C3)n2)cc1 (stereo unspecified) | nt | i | i | i

High-throughput results deposited in PubChem by National Center for Advancing Translational Sciences (NCATS).
